PLK1 PBD block = blocks phosphopeptide binding to human PLK1 polo-box domain; P53350; Plk1 PBD binding of FITC phosphopeptide, fluorescence polarization; Potency, µM, hits mostly inhibitors; 360,000 compounds, 2.8% hits; AID 720504; note: series mostly up to about 57 µM; nearly all actives have a fitted effect of over 65% in size
Target sequence (P53350 whole entry, looked up, the tested form may be a part): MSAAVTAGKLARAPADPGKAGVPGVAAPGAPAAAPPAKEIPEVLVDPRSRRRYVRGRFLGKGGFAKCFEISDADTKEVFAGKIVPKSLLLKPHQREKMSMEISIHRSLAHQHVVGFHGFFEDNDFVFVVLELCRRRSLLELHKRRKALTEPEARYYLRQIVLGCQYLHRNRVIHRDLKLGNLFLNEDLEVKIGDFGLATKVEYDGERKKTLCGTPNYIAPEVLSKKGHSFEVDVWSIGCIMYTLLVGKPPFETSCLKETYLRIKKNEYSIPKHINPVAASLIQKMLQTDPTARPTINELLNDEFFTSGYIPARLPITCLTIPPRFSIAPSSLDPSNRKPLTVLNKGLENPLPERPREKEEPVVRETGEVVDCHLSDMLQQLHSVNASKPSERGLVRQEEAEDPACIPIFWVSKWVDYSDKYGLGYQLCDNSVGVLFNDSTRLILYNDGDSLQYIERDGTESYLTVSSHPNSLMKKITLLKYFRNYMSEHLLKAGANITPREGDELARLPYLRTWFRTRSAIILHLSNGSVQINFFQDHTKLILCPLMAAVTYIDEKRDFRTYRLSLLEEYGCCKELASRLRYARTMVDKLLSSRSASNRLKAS
G9a block = G9a (human) methyltransferase inhibition | Q96KQ7 | G9a H3K9 monomethylation, AlphaScreen, 2 h | Potency, µM (titrated, usually from 102 µM), usual class: inhibitors | 350,000 compounds, 8.8% hits | AID 504332; note: nearly all actives have a fitted effect of over 75% in size
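Chemiluminescent proximity detection of H3K9 monomethylation, read after 10 min bead incubation in the dark. Reaction: 20 nM G9a, 500 nM biotin-H3K9 peptide, 20 uM SAM cofactor, 2 h, room temperature, following 15 min enzyme-compound preincubation.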
BAZ2B block = inhibitors of human BAZ2B bromodomain; Q9UIF8; AlphaScreen BAZ2B-H3K14Ac peptide displacement; Potency, µM (titrated, usually from 114 µM), usual class: inhibitors; 360,000 compounds, 4.4% hits; AID 504333; note: nearly all actives have a fitted effect of over 60% in size
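Complex of BAZ2B and biotin-H3K14Ac (50 nM apiece) forms over 30 min at RT, then faces library compounds up to 110 uM for another 30 min; AlphaScreen beads added, 20 min dark incubation, luminescence read.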
PI5P4K alpha inh = inhibitors of human PI5P4K alpha; PI5P4Kalpha enzyme, ADP-Glo luminescence, 60 min; active compounds read low; 330,000 compounds, 1.2% hits; max response, %; active = max response of -50% or lower; inconclusive = between -30% and -50%; inactive = -30% or higher; note: value at the top dose of about 77 µM
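PI5P4Kalpha ADP-Glo assay; 5 microM ATP final; 60 min RT reaction; HEPES pH 7.4/EGTA/CHAPS, 5% DMSO; controls lacking substrate or enzyme; luminescent end-point.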
HP1b binding inh = inhibitors of HP1-beta chromodomain binding to methylated histone tails | AlphaScreen HP1-beta / biotin-H3K9me3 peptide binding | Potency, µM (highest dose often 114 µM), usual class: inhibitors | 390,000 compounds, 0.56% hits | AID 540317; note: nearly all actives have a fitted effect of over 70% in size
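Compound inhibition of the preformed complex between 50 nM HP1-beta and 50 nM biotinylated H3K9me3 peptide was read by AlphaScreen. Buffer was PBS pH 7.4 with 0.01% Tween-20. Incubations ran 30 min at room temperature, with 10 ug/mL donor/acceptor beads.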
JMJD2A Tudor inh = blocks the human JMJD2A Tudor domain. AlphaScreen JMJD2A-Tudor / H3K4me3 peptide binding. Potency, µM (doses to about 114 µM), usual class: inhibitors. 390,000 compounds, 4.4% hits. AID 504339; note: nearly all actives have a fitted effect of over 50% in size
Numbers stand for hits; [ ] = dose if it differs, or a comment. In the library only some 12% were active in any assay of this set; here they are far more common. Unless noted, calls come from the whole dose curve; as a rule, active = well fitted curve in the direction sought with a large enough effect; inconclusive = small, poorly fitted or top-dose-only effect, or another doubt; inactive = no such curve, though single readings can be large; an effect the other way counts as inactive or inconclusive.

For Cc1cccc(CN2CCNC2=O)c1 the results were PLK1 PBD block inactive, G9a block inconclusive, BAZ2B block inactive, HP1b binding inh inactive and JMJD2A Tudor inh inactive.
For COC1C=CC23c4cc5c(cc4CN(CC2O)C3C1)OCO5 (centres undefined) the results were G9a block inactive[2.33 µM].
Screening Cc1ccc(Nc2nnc(SCC(=O)Nc3cccc(S(=O)(=O)NC4=NCCCCC4)c3)s2)c(C)c1 returned PLK1 PBD block inactive, G9a block 40µM, BAZ2B block inactive, PI5P4K alpha inh inactive, HP1b binding inh inactive and JMJD2A Tudor inh inactive.
Screening COc1cc(OC)cc(C2=Cc3ccccc3C(CC(C)=O)N2c2ccc(C#CC3(N)CCCCC3)cc2)c1 (centres undefined) returned PLK1 PBD block inactive and PI5P4K alpha inh inactive.
CCn1cc(C(=O)Nc2ncccc2O)c(=O)c2cc(F)c(N3CCN(C(=O)c4ccco4)CC3)cc21 was read as PLK1 PBD block inactive, G9a block inactive, BAZ2B block inactive, PI5P4K alpha inh inactive, HP1b binding inh inactive and JMJD2A Tudor inh inactive.
For CN1CCN(CC(=O)c2cc(C(C)(C)C)c(O)c(C(C)(C)C)c2)CC1 the results were PLK1 PBD block inactive, G9a block 31.6µM, BAZ2B block inactive, PI5P4K alpha inh inactive, HP1b binding inh inactive and JMJD2A Tudor inh inconclusive.
Screening O=C1C2C(C(=O)N1/N=C/c1cc(Br)cc([N+](=O)[O-])c1O)C1C=CC2C12CC2 (centres undefined) returned PLK1 PBD block inactive, G9a block inconclusive, BAZ2B block inconclusive, PI5P4K alpha inh inconclusive, HP1b binding inh inconclusive and JMJD2A Tudor inh 79.4µM.
Screening Cc1cc(O)c2c(c1)C(=O)[C@@]13Oc4c5c(c(O)c6c(O)cc(C)cc46)C(=O)C[C@H](O)[C@H]5[C@@H]1[C@@H](O)CC(=O)C3=C2O returned PLK1 PBD block 3.4µM, PI5P4K alpha inh inconclusive, HP1b binding inh inactive and JMJD2A Tudor inh 16µM.
For NS(=O)(=O)c1ccc(NC2=CC(c3ccc([N+](=O)[O-])cc3)N(c3ccc(S(N)(=O)=O)cc3)C2=O)cc1 (centres undefined) the results were PLK1 PBD block inactive, G9a block 22µM, BAZ2B block inconclusive, PI5P4K alpha inh inactive, HP1b binding inh inactive and JMJD2A Tudor inh inactive.
`CCCSCCCNC(=O)c1cc2n(n1)CCCN(Cc1ccc(C)cc1)C2=O` gave G9a block inactive, BAZ2B block inactive, HP1b binding inh inactive and JMJD2A Tudor inh inactive.
Screening CCOC(=O)[C@]12CCCC=C1N(Cc1ccccc1)C(=O)[C@H](CC(=O)N1CCOCC1)C2 returned PLK1 PBD block inactive and PI5P4K alpha inh inactive.
Screening CCc1ccc(NC(=O)C2CCN(S(=O)(=O)c3c(C)noc3/C=C/N(C)C)CC2)cc1 returned PLK1 PBD block inactive, G9a block inactive[0.0925 µM], BAZ2B block inactive, PI5P4K alpha inh inactive, HP1b binding inh inactive and JMJD2A Tudor inh inactive.
CCCOc1ccc(/C=C2/C(=O)ON=C2C)cc1Cl was read as PLK1 PBD block 1.1µM, G9a block 28µM, BAZ2B block inactive, PI5P4K alpha inh inactive, HP1b binding inh inactive and JMJD2A Tudor inh inactive.
`O=C(O)Cc1ccc(NC(=O)C2CC=CCC2C(=O)O)cc1` (centres undefined) gave G9a block inconclusive and BAZ2B block 56µM.
Screening CCOC(=O)c1cc(C)n(CCc2ccccc2)c1C returned PLK1 PBD block inactive, G9a block inactive, BAZ2B block inactive, PI5P4K alpha inh inactive, HP1b binding inh inactive and JMJD2A Tudor inh inactive.
For COC(=O)/C(=C\C=C\c1ccccc1)NC(=O)c1ccccc1 the results were PLK1 PBD block 13µM, G9a block inactive, BAZ2B block inactive, PI5P4K alpha inh -54, HP1b binding inh inactive and JMJD2A Tudor inh 25µM.
`COc1cc(NS(=O)(=O)c2cc(Br)cc3c2N(C(C)=O)C(C)C3)cc(OC)c1` (centres undefined) gave G9a block inactive, BAZ2B block inactive, HP1b binding inh inactive and JMJD2A Tudor inh inactive.
O=C(NC(=S)NC(=O)c1ccccc1F)c1ccccc1F was read as PLK1 PBD block inconclusive, G9a block 10µM, BAZ2B block inactive, PI5P4K alpha inh inactive, HP1b binding inh inactive and JMJD2A Tudor inh inactive.
`COc1ccc(-c2cc(C3C4C=CCC(C)C4C(=O)N3Cc3ccccc3)ccc2F)cc1OC` (centres undefined) gave HP1b binding inh inactive and JMJD2A Tudor inh inactive.
`Cc1cccc(-c2nc(Nc3ccc(N4CCOCC4)cc3)c3ccccc3n2)c1` gave PLK1 PBD block inactive, G9a block 7.1µM, BAZ2B block 25µM, PI5P4K alpha inh inactive, HP1b binding inh inactive and JMJD2A Tudor inh 40µM.
Cc1ccc2nc(C(C)(C)C)c(Cc3ccccc3C(F)(F)F)n2c1 was read as PLK1 PBD block inactive and PI5P4K alpha inh inactive.
`COC(=O)c1c(NC(=O)Cc2cccs2)sc2c1CCC(C)C2` (centres undefined) gave PLK1 PBD block 21.2µM, G9a block inconclusive, BAZ2B block inactive, HP1b binding inh inactive and JMJD2A Tudor inh inactive.
`Cc1ccccc1/C=N/n1c(-c2cc(-c3ccccc3)n[nH]2)n[nH]c1=S` gave PLK1 PBD block inactive, G9a block inconclusive, BAZ2B block inactive, PI5P4K alpha inh inactive, HP1b binding inh inactive and JMJD2A Tudor inh inconclusive.
Screening Cc1ccc(Cl)cc1NC(=O)Cn1cc2c(n1)CCCCC2 returned G9a block inactive, BAZ2B block inactive, HP1b binding inh inactive and JMJD2A Tudor inh inactive.
Screening CCn1cc(C(=O)NCc2ccccc2Cl)c(=O)c2cc(S(=O)(=O)N3CCc4ccccc4C3)ccc21 returned G9a block inactive, HP1b binding inh inactive and JMJD2A Tudor inh inactive.
For Cc1ccc(C)n1-c1nnc(N2CCCC(C(=O)NCc3cccc(F)c3)C2)s1 (centres undefined) the results were G9a block inactive, BAZ2B block inactive, HP1b binding inh inactive and JMJD2A Tudor inh inactive.
CCOC(=O)c1c(C)[nH]c(C(=O)OC)c1CCC(=O)OC was read as PLK1 PBD block inactive, G9a block inactive[12.7 µM], BAZ2B block inconclusive, PI5P4K alpha inh inactive, HP1b binding inh inactive and JMJD2A Tudor inh inactive.
For CN(C)C(=C(C#N)C#N)N1CCN(c2ccc(Cl)cc2)CC1 the results were PLK1 PBD block 30µM, G9a block inactive, BAZ2B block inactive, PI5P4K alpha inh inactive, HP1b binding inh inactive and JMJD2A Tudor inh inconclusive.
`COc1cccc(CN2CCN(C(=O)c3cccc4ccccc34)CC2)c1` gave PLK1 PBD block inactive, BAZ2B block inactive, PI5P4K alpha inh inactive, HP1b binding inh inconclusive and JMJD2A Tudor inh 28µM.
For Cc1cc(C(=O)OCC(=O)Nc2sc3c(c2C#N)CCC(C)C3)c2ccccc2n1 (centres undefined) the results were PLK1 PBD block inconclusive, G9a block 45µM, BAZ2B block inactive, PI5P4K alpha inh inactive, HP1b binding inh inactive and JMJD2A Tudor inh inactive.
Screening CSc1nc2[nH]c(=O)n(O)c(=O)c2n1Cc1ccccc1 returned PLK1 PBD block inactive, PI5P4K alpha inh inconclusive, HP1b binding inh inactive and JMJD2A Tudor inh 3.2µM.
For CCOCCCN(Cc1ccco1)S(=O)(=O)c1cc2c(cc1Cl)NC(=O)CO2 the results were G9a block inactive, BAZ2B block inactive, HP1b binding inh inactive and JMJD2A Tudor inh inactive.

Bioassay records from PubChem.
